# Data taken from PubChem BioAssay (EPA / NIEHS).
# Several values for one entry are separate records, joined by “and”; a condition that tells them apart may be missing. Identical values can stand only once. Inconclusive results are not listed. Some structures have more than one record in an assay (separate samples or runs), and their calls can disagree. Activity calls are given as the source filed them. The calls were made as follows, unless noted: active = hit-call score of the fitted dose curve at least 0.9, where 1 is the maximum; inactive = score below 0.9.
# Key:
# [1] = ATG_NFI_CIS: Attagene CIS-FACTORIAL HepG2 Assay for human Nuclear Factor I (NFI) (AID 2282989); settings: HepG2 cis-regulatory reporter, NFI response element transcription; actives raise or lower the signal
# Outline: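 HepG2 cells transiently transfected with cis-element-driven multiplexed reporter transcription units, dosed for 24 h. Reporter mRNA quantified by RT-PCR, fluorescent labelling, HpaI digestion and capillary electrophoresis; bidirectional fit versus DMSO baseline.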
# [2] = biological target: Myc proto-oncogene protein (Homo sapiens) (UniProt P01106); assay: ATG_Myc_CIS: Attagene CIS-FACTORIAL HepG2 Assay for human Myelocytomatosis (Myc) Proto-Oncogene Transcription Factor (AID 2282990); settings: HepG2, Attagene cis-reporter transcription factor activity; actives raise or lower the signal
# Outline: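 HepG2 cells transiently transfected with multiple cis-promoter-driven reporter transcription units, so endogenous TF activity is read. After 24 h compound exposure, reporter mRNA was quantified by RT-PCR, 6-FAM labelling, HpaI digestion and capillary electrophoresis; bidirectional fit versus DMSO.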
# [3] = ATG_NF_kB_CIS: Attagene CIS-FACTORIAL HepG2 Assay for human Nuclear Factor Kappa B (NF-kB) (AID 2282991); settings: HepG2 Attagene cis-factorial NF-kB reporter mRNA; actives raise or lower the signal
# Outline: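 Read-out: reporter transcript levels quantified by RT-PCR plus capillary electrophoresis of 6-FAM-labelled, HpaI-cut fragments. Transfected HepG2 cells, 24 h compound exposure, endogenous NF-kB-driven cis element; gain or loss scored versus DMSO.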
# [4] = ATG_Oct_MLP_CIS: Attagene CIS-FACTORIAL HepG2 Assay for human Octamer-Binding Transcription Factor (Oct) (AID 2282993); settings: HepG2 Attagene cis-factorial Oct reporter, mRNA; actives raise or lower the signal
# Outline: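 HepG2 cells transiently transfected with cis-promoter-driven multiplexed reporter transcription units, dosed for 24 h. Reporter mRNA quantified by RT-PCR, fluorescent labelling, HpaI digestion and capillary electrophoresis; bidirectional fits versus DMSO baseline.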
# [5] = biological target: Cellular tumor antigen p53 (Homo sapiens) (UniProt P04637); assay: ATG_p53_CIS: Attagene CIS-FACTORIAL HepG2 Assay for human p53 Transcription Factor (AID 2282994); settings: HepG2 p53 cis-element reporter, Attagene mRNA; actives raise or lower the signal
# Outline: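 Using HepG2 hepatoma cells carrying cis-acting multiplexed reporters, mRNA induction is detected after a 24 h exposure. Gain- and loss-of-signal responses are fitted relative to DMSO-treated cells.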
# [6] = biological target: human Peroxisome Proliferator-activated Receptor alpha (PPARa), PPARA (gene 5465) (UniProt Q07869); assay: ATG_PPARa_TRANS: Attagene TRANS-FACTORIAL HepG2 Assay for human Peroxisome Proliferator-activated Receptor alpha (PPARa) (AID 2283001; active = hit-call score of the fitted dose curve at least 0.9, where 1 is the maximum;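 as to AC50: potency for gain of reporter signal over DMSO so agonist or activator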)
# Outline: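 HepG2 cells transiently transfected with multiplexed GAL4-UAS reporter units and chimeric NR-Gal4 constructs were dosed for 24 h. Reporter mRNA was measured by RT-PCR with fluorescent labelling and capillary electrophoresis; gain of signal fitted against DMSO.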
# [7] = biological target: human Peroxisome Proliferator-activated Receptor delta (PPARd), PPARD (gene 5467) (UniProt Q03181); assay: ATG_PPARd_TRANS: Attagene TRANS-FACTORIAL HepG2 Assay for human Peroxisome Proliferator-activated Receptor delta (PPARd) (AID 2283002; active = hit-call score of the fitted dose curve at least 0.9, where 1 is the maximum)
# Outline: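 HepG2 cells transiently transfected with multiplexed GAL4-UAS reporter units and exogenous chimeric NR-Gal4 proteins; 24 h compound exposure. Reporter mRNA measured by RT-PCR, 6-FAM labelling, HpaI digestion and capillary electrophoresis; gain of signal versus DMSO.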
# [8] = biological target: human Retinoic Acid Receptor beta (RARb), RARB (gene 5915) (UniProt P10826); assay: ATG_RARb_TRANS: Attagene TRANS-FACTORIAL HepG2 Assay for human Retinoic Acid Receptor beta (AID 2283004; active = hit-call score of the fitted dose curve at least 0.9, where 1 is the maximum)
# Outline: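 Transient transfection of HepG2 with multiple reporter units → chemical dosing, 24 h → total RNA isolation → RT with oligo(dT) → reporter-specific PCR, 6-FAM primer extension, HpaI digest → capillary electrophoresis. Positive direction vs DMSO control.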
# [9] = biological target: Nuclear receptor subfamily 1 group I member 2 (Homo sapiens) (UniProt O75469); assay: ATG_PXR_TRANS: Attagene TRANS-FACTORIAL HepG2 Assay for human Pregnane X Receptor (PXR) (AID 2283008; active = hit-call score of the fitted dose curve at least 0.9, where 1 is the maximum)
# Outline: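 Fluorescence intensity of FAM-labelled, HpaI-digested reporter amplicons, separated by capillary electrophoresis, quantifies induction. HepG2 cells with PXR-Gal4 trans-reporter system were exposed 24 h; DMSO defines baseline.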
# [10] = biological target: human RAR-related Orphan Receptor beta (RORb), RORB (gene 6096) (UniProt Q92753); assay: ATG_RORb_TRANS: Attagene TRANS-FACTORIAL HepG2 Assay for human RAR-related Orphan Receptor beta (RORb) (AID 2283010; active = hit-call score of the fitted dose curve at least 0.9, where 1 is the maximum)
# Outline: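 HepG2 cells were transiently transfected with multiplexed GAL4-UAS reporter units expressing chimeric nuclear receptor–GAL4 proteins, then dosed for 24 h. Reporter mRNA was quantified by RT-PCR with fluorescent labelling and capillary electrophoresis; gain of signal was fitted relative to DMSO.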
# [11] = biological target: human Retinoic Acid Receptor gamma (RARg), RARG (gene 5916) (UniProt P13631); assay: ATG_RARg_TRANS: Attagene TRANS-FACTORIAL HepG2 Assay for human Retinoic Acid Receptor gamma (RARg) (AID 2283009; active = hit-call score of the fitted dose curve at least 0.9, where 1 is the maximum;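 as to AC50: AC50 is for reporter induction above DMSO meaning RARg activation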)
# Outline: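 HepG2 cells transiently transfected with multiplexed reporter units expressing chimeric RARg-GAL4 and GAL4-UAS-driven reporters; 24 h compound exposure. Reporter mRNA quantified by RT-PCR with fluorescent labelling and capillary electrophoresis; gain-of-signal fitted relative to DMSO baseline.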
# [12] = ATG_NRF2_ARE_CIS: Attagene CIS-FACTORIAL HepG2 Assay for human Nuclear Factor Erythroid 2 Related Factor 2 (NFR2) response to Antioxidant Response Elements (ARE) (AID 2282992); settings: HepG2 Attagene ARE/NRF2 reporter, transcription factor activity; actives raise or lower the signal;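 as to AC50: reporter mRNA level measured by RT-PCR and capillary electrophoresis fluorescence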
# Outline: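 Cis-factorial assay: transfected HepG2 reporter library, 24 h dosing, mRNA readout via RT-PCR/CE; DMSO-referenced bidirectional analysis.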
# [13] = biological target: Retinoic acid receptor alpha (Homo sapiens) (UniProt P10276); assay: ATG_RARa_TRANS: Attagene TRANS-FACTORIAL HepG2 Assay for human Retinoic Acid Receptor alpha (RARa) (AID 2283005; active = hit-call score of the fitted dose curve at least 0.9, where 1 is the maximum)
# Outline: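 HepG2 cells transiently transfected with multiple reporter units expressing chimeric RARα-GAL4 fusion, with GAL4-UAS-driven reporters. After 24 h compound exposure, reporter mRNA induction quantified by RT-PCR and capillary electrophoresis with fluorescent labeling; gain-of-signal fitted relative to DMSO control.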
# [14] = biological target: Peroxisome proliferator-activated receptor gamma (Homo sapiens) (UniProt P37231); assay: ATG_PPARg_TRANS: Attagene TRANS-FACTORIAL HepG2 Assay for human Peroxisome Proliferator-activated Receptor-gamma (PPARg) (AID 2283007; active = hit-call score of the fitted dose curve at least 0.9, where 1 is the maximum)
# Outline: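 Read-out: reporter mRNA induction, detected by fluorescence after RT-PCR and capillary electrophoresis. Transiently transfected human HepG2 liver cells carrying a chimeric NR-Gal4 construct were dosed for 24 h; activity was fitted upward relative to DMSO.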
# [15] = BSK_3C_TissueFactor: BioMAP Diversity Plus: 3C Assay for Tissue Factor Biomarker Activity (AID 2282997); settings: BioMAP 3C HUVEC, tissue factor biomarker readout; actives raise or lower the signal
# Outline: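 ELISA read-out of Tissue Factor levels on human umbilical vein endothelium collected 24 h after chemical dosing. Gain or loss of signal was fitted relative to DMSO.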
# [16] = BSK_3C_uPAR: BioMAP Diversity Plus: 3C Assay for Urokinase-type plasminogen activator receptor (uPAR) Biomarker Activity (AID 2282998); settings: BioMAP 3C HUVEC, uPAR biomarker ELISA; actives raise or lower the signal
# Outline: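 Human umbilical vein endothelial primary cells were exposed to test chemical for 24 h. Cell-surface uPAR was then quantified by ELISA, and responses were fitted bidirectionally against DMSO as negative control and baseline.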
# [17] = BSK_3C_VCAM1: BioMAP Diversity Plus: 3C Assay for Vascular cell adhesion molecule 1 (VCAM1) Biomarker Activity (AID 2282999); settings: BioMAP 3C HUVEC, VCAM1 ELISA, cytokine-stimulated; actives raise or lower the signal
# Outline: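 Human umbilical vein endothelial cells were dosed with compound for 24 h, after which cell-surface VCAM-1 was quantified by ELISA. Bidirectional curve fitting used DMSO as negative control and activity baseline.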
# [18] = BSK_4H_Eotaxin3: BioMAP Diversity Plus: 4H Assay for Eotaxin 3 Biomarker Activity (AID 2283000); settings: primary human endothelial cells (HUVEC); actives raise or lower the signal;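 as to outcome: CCL26 protein level quantified by ELISA in parallel with SRB cytotoxicity check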
# Outline: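 Chemicals were added to human umbilical vein endothelium cultures, and Eotaxin-3 was quantified by ELISA at 24 h. Values were derived by bidirectional fitting with DMSO serving as negative control and activity baseline.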
# [19] = read-out: Intercellular Adhesion Molecule 1 (ICAM1), ICAM1 (gene 3383); assay: BSK_3C_ICAM1: BioMAP Diversity Plus: 3C Assay for Intercellular Adhesion Molecule 1 (ICAM1) Biomarker Activity (AID 2283003); settings: primary human endothelial cells (HUVEC); actives raise or lower the signal
# Outline: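 Primary human umbilical vein endothelial cells in the BioMAP 3C system were exposed to chemicals for 24 h, then ICAM-1 was quantified by ELISA. Activity was fitted bidirectionally against the DMSO negative control baseline.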
# [20] = BSK_3C_Proliferation: Cell Proliferation Assessment in the BioMAP Diversity Plus: 3C Assay (AID 2283006); settings: primary human endothelial cells (HUVEC);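 as to AC50: potency may reflect either rise or fall in cell number versus DMSO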
# Outline: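 Human umbilical vein endothelial cells were grown sub-confluent and exposed to chemical for 48 h, then fixed with 10% TCA and stained with 0.1% sulforhodamine B; absorbance at 560 nm gave relative cell number, fitted bidirectionally against DMSO baseline.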
# Myc proto-oncogene protein (Homo sapiens), sequence (P01106 whole entry, looked up): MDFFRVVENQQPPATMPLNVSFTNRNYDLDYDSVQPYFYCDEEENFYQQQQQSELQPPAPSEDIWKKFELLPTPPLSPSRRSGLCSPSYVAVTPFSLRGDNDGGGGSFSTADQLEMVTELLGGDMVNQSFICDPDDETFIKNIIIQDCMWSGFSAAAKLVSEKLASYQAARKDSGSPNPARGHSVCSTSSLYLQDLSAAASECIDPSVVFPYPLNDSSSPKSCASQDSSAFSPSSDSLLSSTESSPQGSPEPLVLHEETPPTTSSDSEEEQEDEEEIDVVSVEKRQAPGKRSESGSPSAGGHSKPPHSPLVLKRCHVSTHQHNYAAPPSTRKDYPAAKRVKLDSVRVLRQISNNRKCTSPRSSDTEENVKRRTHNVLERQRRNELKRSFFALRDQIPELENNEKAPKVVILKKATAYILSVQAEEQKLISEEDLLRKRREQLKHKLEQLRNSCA
# Peroxisome proliferator-activated receptor gamma (Homo sapiens), sequence (P37231 whole entry, looked up, the tested form may be a part): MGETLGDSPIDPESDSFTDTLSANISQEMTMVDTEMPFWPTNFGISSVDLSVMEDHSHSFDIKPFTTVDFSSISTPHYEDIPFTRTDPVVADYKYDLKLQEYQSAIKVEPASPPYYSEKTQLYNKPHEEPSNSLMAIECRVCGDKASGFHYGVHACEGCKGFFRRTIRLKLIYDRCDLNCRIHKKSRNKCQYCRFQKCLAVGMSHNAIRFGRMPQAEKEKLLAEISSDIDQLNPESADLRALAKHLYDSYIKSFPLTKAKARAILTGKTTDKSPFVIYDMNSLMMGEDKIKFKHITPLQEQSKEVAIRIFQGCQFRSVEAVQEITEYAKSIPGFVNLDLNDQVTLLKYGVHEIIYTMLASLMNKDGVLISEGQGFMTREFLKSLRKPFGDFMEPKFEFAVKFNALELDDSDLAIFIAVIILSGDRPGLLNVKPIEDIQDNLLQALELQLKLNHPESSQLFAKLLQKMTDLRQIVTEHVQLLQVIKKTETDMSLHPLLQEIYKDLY
# human Peroxisome Proliferator-activated Receptor alpha (PPARa), PPARA (gene 5465), sequence (Q07869 whole entry, looked up, the tested form may be a part): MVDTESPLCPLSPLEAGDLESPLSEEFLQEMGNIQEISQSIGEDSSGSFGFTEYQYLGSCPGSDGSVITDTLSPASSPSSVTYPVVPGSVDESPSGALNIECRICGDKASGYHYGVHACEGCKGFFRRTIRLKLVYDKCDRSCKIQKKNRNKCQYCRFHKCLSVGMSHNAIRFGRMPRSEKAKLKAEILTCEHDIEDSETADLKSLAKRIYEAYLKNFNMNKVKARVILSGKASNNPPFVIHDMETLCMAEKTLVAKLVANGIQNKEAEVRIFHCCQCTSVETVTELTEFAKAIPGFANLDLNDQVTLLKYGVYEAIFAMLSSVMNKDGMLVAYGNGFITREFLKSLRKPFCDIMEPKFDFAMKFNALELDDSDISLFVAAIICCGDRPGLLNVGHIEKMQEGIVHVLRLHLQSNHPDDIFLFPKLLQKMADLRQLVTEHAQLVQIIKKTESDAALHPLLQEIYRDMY
# human Retinoic Acid Receptor beta (RARb), RARB (gene 5915), sequence (P10826 whole entry, looked up): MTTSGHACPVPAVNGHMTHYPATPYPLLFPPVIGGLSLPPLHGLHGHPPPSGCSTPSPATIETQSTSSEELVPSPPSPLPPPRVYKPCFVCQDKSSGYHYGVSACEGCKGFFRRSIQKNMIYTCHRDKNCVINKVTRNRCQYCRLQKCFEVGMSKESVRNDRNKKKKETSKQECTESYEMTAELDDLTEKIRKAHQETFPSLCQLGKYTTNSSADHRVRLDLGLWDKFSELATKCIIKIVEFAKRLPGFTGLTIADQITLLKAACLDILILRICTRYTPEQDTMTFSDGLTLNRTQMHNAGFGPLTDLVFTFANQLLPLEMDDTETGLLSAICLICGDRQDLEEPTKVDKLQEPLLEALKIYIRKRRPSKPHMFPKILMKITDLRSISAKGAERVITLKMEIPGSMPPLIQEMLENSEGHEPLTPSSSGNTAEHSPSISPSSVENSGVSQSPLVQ
# human Peroxisome Proliferator-activated Receptor delta (PPARd), PPARD (gene 5467), sequence (Q03181 whole entry, looked up, the tested form may be a part): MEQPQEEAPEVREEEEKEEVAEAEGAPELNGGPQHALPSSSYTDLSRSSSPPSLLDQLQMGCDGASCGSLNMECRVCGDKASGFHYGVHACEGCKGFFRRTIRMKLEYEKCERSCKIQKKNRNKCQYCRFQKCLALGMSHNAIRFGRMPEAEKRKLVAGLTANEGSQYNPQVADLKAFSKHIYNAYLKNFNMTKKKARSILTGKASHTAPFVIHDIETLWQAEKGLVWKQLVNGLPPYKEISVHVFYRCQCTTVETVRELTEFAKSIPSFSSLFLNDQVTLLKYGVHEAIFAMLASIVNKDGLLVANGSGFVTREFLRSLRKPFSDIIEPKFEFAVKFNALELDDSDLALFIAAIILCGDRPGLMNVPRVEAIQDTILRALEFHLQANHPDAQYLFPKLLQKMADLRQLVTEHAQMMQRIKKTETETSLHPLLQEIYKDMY
# human Retinoic Acid Receptor gamma (RARg), RARG (gene 5916), sequence (P13631 whole entry, looked up, the tested form may be a part): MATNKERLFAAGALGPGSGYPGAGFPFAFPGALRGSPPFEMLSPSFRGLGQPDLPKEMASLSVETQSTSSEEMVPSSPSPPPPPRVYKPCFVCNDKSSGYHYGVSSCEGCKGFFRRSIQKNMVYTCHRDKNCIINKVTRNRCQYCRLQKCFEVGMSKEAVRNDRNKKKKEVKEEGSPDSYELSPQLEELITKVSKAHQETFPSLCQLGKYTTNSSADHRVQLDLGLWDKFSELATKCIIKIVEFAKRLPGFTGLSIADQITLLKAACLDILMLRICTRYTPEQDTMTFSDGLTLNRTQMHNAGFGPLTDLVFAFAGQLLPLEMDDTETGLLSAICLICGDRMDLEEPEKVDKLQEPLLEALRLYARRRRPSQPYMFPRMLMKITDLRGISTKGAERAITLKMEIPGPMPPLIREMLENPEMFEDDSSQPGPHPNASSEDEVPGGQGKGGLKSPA
# Retinoic acid receptor alpha (Homo sapiens), sequence (P10276 whole entry, looked up, the tested form may be a part): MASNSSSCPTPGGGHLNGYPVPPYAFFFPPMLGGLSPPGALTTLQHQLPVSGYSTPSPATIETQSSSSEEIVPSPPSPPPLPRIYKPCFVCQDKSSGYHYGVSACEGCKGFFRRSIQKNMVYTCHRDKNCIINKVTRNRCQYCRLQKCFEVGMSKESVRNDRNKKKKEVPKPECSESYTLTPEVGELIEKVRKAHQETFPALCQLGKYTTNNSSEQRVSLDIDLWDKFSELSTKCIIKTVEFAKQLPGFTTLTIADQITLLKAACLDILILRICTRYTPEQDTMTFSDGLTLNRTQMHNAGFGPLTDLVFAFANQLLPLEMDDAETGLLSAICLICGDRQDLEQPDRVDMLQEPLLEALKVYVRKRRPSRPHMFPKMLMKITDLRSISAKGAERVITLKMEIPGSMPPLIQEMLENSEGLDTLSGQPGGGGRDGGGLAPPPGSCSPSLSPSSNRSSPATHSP
# Nuclear receptor subfamily 1 group I member 2 (Homo sapiens), sequence (O75469 whole entry, looked up, the tested form may be a part): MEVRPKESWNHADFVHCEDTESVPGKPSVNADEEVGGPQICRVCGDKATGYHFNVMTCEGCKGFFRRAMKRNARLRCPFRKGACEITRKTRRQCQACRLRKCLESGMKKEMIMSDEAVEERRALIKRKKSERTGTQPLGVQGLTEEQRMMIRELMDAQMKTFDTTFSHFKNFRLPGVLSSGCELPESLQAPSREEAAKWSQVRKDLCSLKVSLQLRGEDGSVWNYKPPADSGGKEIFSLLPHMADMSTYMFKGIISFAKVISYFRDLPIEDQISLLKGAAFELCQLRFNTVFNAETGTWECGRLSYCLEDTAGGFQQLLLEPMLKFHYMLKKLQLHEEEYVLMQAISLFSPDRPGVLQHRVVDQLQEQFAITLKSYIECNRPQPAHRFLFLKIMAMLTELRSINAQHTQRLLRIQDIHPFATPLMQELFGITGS
# Cellular tumor antigen p53 (Homo sapiens), sequence (P04637 whole entry, looked up): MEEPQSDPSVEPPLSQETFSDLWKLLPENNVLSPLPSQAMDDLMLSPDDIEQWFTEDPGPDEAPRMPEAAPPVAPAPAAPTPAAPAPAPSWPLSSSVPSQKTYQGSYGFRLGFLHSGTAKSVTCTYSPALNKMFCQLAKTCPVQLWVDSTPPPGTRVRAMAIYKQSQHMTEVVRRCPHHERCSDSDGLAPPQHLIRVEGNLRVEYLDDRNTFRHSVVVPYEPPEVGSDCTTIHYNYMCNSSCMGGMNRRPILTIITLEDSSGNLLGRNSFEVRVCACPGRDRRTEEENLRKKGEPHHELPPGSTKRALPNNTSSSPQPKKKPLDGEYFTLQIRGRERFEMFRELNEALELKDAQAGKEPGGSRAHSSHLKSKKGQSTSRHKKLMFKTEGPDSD
# human RAR-related Orphan Receptor beta (RORb), RORB (gene 6096), sequence (Q92753 whole entry, looked up, the tested form may be a part): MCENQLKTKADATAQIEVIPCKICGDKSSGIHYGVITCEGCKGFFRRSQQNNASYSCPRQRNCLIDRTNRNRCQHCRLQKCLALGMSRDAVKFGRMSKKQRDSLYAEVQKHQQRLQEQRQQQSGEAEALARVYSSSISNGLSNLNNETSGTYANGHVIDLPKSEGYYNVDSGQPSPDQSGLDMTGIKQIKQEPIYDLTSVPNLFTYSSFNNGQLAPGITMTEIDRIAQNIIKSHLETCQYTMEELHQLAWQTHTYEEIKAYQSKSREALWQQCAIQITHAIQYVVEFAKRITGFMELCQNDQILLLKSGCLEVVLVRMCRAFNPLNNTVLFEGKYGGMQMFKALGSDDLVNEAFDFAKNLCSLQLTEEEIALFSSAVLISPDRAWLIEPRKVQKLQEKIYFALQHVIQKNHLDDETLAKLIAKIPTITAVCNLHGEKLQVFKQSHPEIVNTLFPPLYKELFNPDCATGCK
smiles,measurement,setting,value
c1cc2cccc3c4cccc5cccc(c(c1)c23)c54,outcome,[1],inactive
same,outcome,[2],inactive
same,outcome,[3],inactive
same,outcome,[4],inactive
same,outcome,[5],inactive
same,outcome,[6],inactive
same,outcome,[7],inactive
same,outcome,[8],inactive
same,outcome,[9],inactive
same,outcome,[10],inactive
Cc1ccccc1C(OCCN(C)C)c1ccccc1 (stereo not given),outcome,[1],inactive
same,outcome,[2],inactive
same,outcome,[3],inactive
same,AC50,[4],119 µM (active)
same,outcome,[4],inactive
same,AC50,[5],52.6 µM (active) and 88.3 µM (active)
same,outcome,[6],inactive
same,outcome,[7],inactive
same,outcome,[9],inactive
same,outcome,[11],inactive
CCOC(OCC)C(=O)c1ccccc1,outcome,[1],inactive
same,outcome,[2],inactive
same,outcome,[3],inactive
same,outcome,[12],inactive
same,outcome,[4],inactive
same,outcome,[5],inactive
same,outcome,[8],inactive
same,outcome,[13],inactive
same,outcome,[14],inactive
same,AC50,[9],16.7 µM (active)
same,outcome,[10],inactive
CCN(CCC#N)c1ccccc1,outcome,[1],inactive
same,outcome,[2],inactive
same,outcome,[3],inactive
same,outcome,[12],inactive
same,outcome,[4],inactive
same,outcome,[8],inactive
same,outcome,[13],inactive
same,outcome,[14],inactive
same,AC50,[9],38.1 µM (active)
same,outcome,[11],inactive
same,outcome,[10],inactive
CCCCCCCCCCCC[N+](C)(C)Cc1ccccc1,outcome,[1],inactive
same,outcome,[2],inactive
same,outcome,[3],inactive
same,AC50,[4],13.5 µM (active)
same,outcome,[4],inactive
same,AC50,[6],68.2 µM (active)
same,outcome,[6],inactive
same,outcome,[7],inactive
same,outcome,[9],inactive
same,AC50,[11],155 µM (active)
same,outcome,[10],inactive
CC1CNCC(C)O1 (stereo not given),outcome,[1],inactive
same,outcome,[2],inactive
same,outcome,[3],inactive
same,outcome,[4],inactive
same,outcome,[5],inactive
same,outcome,[6],inactive
same,outcome,[8],inactive
same,outcome,[14],inactive
same,outcome,[9],inactive
same,outcome,[11],inactive
COc1cc(OC)nc(NC(=O)NS(=O)(=O)Nc2ccccc2C(=O)N(C)C)n1,outcome,[1],inactive
same,outcome,[2],inactive
same,outcome,[3],inactive
same,outcome,[4],inactive
same,outcome,[5],inactive
same,outcome,[15],inactive
same,outcome,[16],inactive
same,outcome,[17],inactive
same,outcome,[18],inactive
same,outcome,[6],inactive
same,outcome,[19],inactive
same,outcome,[13],inactive
same,outcome,[20],inactive
same,outcome,[14],inactive
FC(F)(F)C(F)(F)C(F)(F)C(F)(F)I,outcome,[1],inactive
same,outcome,[2],inactive
same,outcome,[3],inactive
same,outcome,[4],inactive
same,outcome,[5],inactive
same,outcome,[6],inactive
same,outcome,[7],inactive
same,outcome,[8],inactive
same,outcome,[14],inactive
same,outcome,[9],inactive
Nc1ccc(O)c(C(=O)O)c1,outcome,[1],inactive
same,outcome,[2],inactive
same,outcome,[3],inactive
same,outcome,[4],inactive
same,outcome,[5],inactive
same,outcome,[6],inactive
same,outcome,[7],inactive
same,outcome,[8],inactive
same,outcome,[9],inactive
same,outcome,[11],inactive
same,outcome,[10],inactive
C/C=C/C(=O)C1=C(C)CCCC1(C)C,AC50,[1],65.1 µM (active)
same,outcome,[2],inactive
same,outcome,[3],inactive
same,AC50,[12],3.93 µM (active)
same,AC50,[4],27.1 µM (active)
same,AC50,[5],164 µM (active)
same,AC50,[9],19.8 µM (active)
CC(C)(C)c1ccc(O)c(O)c1,outcome,[1],inactive
same,outcome,[2],inactive
same,outcome,[3],inactive
same,outcome,[4],inactive
same,outcome,[5],inactive
same,AC50,[15],3.97 µM (active)
same,outcome,[16],inactive
same,AC50,[17],20 µM (active)
same,AC50,[18],7.29 µM (active)
same,AC50,[6],31.7 µM (active) [middle of 5 runs]
same,outcome,[7],inactive
same,outcome,[19],inactive
same,outcome,[8],inactive
same,outcome,[13],inactive
same,AC50,[20],20 µM (active)
same,AC50,[9],7.04 µM (active) [middle of 5 runs]
same,outcome,[11],inactive
C[N+](C)(CCCNS(=O)(=O)CCC(F)(F)C(F)(F)C(F)(F)C(F)(F)C(F)(F)C(F)(F)F)CC(=O)[O-],outcome,[1],inactive
same,outcome,[2],inactive
same,outcome,[3],inactive
same,outcome,[4],inactive
same,outcome,[5],inactive
same,outcome,[6],inactive
same,outcome,[7],inactive
same,outcome,[8],inactive
same,outcome,[13],inactive
same,outcome,[14],inactive
same,AC50,[9],0.00287 µM (active)
same,outcome,[11],inactive
